The text below walks through data of PubChem BioAssay AID1851 (National Center for Advancing Translational Sciences (NCATS), 2009).

“And” between values parts separate entries of the source, which are not always exact repeats. Identical values can stand only once. In all, about 16,000 compounds went through this assay and about 4,000 (25%) were called active. Another 26% or so got no clear call; they are omitted. Calls come from the whole dose curve; as a rule, active = well fitted curve in the direction sought with a large enough effect; inconclusive = small, poorly fitted or top-dose-only effect, or effect the other way; inactive = no such curve, though single readings can be large or run the other way. Not all results are given here. Some structures have more than one record in an assay (separate samples or runs), and their calls can disagree.
% is set by controls: 0 for no effect and ±100 for the full control effect.

In this assay the target is Cytochrome P450 2C9 (Homo sapiens) (UniProt P11712). Kind of assay: Cytochrome panel assay with activity outcomes. Conditions: recombinant CYP, pro-luciferin dealkylation, luminescence, p450-cyp2c9; series mostly up to 57.1 µM.
Chain of Cytochrome P450 2C9 (Homo sapiens) (P11712 whole entry, looked up): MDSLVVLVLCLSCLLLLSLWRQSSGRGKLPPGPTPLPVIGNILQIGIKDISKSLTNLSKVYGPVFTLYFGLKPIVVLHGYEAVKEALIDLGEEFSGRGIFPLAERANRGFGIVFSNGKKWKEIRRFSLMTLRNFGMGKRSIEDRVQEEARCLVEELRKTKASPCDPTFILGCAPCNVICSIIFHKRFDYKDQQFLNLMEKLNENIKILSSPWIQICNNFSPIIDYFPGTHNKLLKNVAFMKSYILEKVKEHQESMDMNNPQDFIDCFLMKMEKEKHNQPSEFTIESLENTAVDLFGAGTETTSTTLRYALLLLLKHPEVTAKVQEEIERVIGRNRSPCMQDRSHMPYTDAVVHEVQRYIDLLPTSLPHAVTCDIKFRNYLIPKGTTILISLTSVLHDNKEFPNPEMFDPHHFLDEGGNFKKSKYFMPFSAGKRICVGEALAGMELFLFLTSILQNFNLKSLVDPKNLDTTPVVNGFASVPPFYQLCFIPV
As for `COc1ccc(-c2nc3cnc(N4CCN(C)CC4)nc3n(Cc3cccs3)c2=O)cc1`, the AC50 entry was “inactive”. Regarding `CCCN(CC1CC1)c1nc(C)nc(Nc2c(Cl)cc(Cl)cc2Cl)c1Cl`, the AC50 result is “inactive”. Take `O=C(N/C(=C/c1ccc(Br)cc1)c1nc2ccccc2[nH]1)c1ccco1`: the AC50 result is “inactive”. For `c1cncc(-c2ccc3ncnc(NCCN4CCOCC4)c3c2)c1`, the activity, negative = inhibition is 23.6% [at 2.29 µM] (inactive). On to `COc1ccccc1N1CCN(Cc2cc(=O)n3ccsc3n2)CC1`, for which the AC50 result is “inactive”. Still for that read-out and setting: the figure for `O=C(CCNC(=O)Cn1cnc2ccccc2c1=O)NCC1COc2ccccc2O1` (configuration not stated) is 10 µM (active). As for `Cc1cc(Cl)ccc1OCC(=O)NCc1ccncc1`, the concentration at half-maximal activity (AC50) is 0.794 µM (active).

For `Cc1ccc(NC(=O)CCc2c(C)nc3ncnn3c2C)nc1`, the AC50 entry is “inactive”. As for `Cc1ccc2nc(-c3ccc(NC(=O)c4ccc(N)cc4)c(S(=O)(=O)O)c3)sc2c1`, the activity, negative = inhibition was -3.37% [at 11.4 µM] (inactive). Consider `COc1cccc(Cn2c(=O)c(-c3ccccc3)nc3cnc(N4CCN(C)CC4)nc32)c1`, for which the AC50 entry was “inactive”. The same measure, in the same setting: the figure for `CCOC(=O)N1CCN(S(=O)(=O)c2ccc(C(=O)Nc3ccc(F)cc3F)cc2)CC1` is 15.8 µM (active). Turning to `COc1ccc([C@H]2Sc3ccccc3N(CCN(C)C)C(=O)[C@H]2OC(C)=O)cc1`, the AC50 result was “inactive”.

Take `O=S(=O)(c1ccccc1)N1CCC2(CCCN(c3ccccn3)C2)CC1`: the AC50 is 1 µM (active).

On to `COc1ccc(OC)c(C(=O)CSc2nnc(Cc3cccs3)n2CCc2ccccc2)c1`, for which the AC50 is 1.58 µM (active). In the case of `O=C1C2=C(Nc3cc([N+](=O)[O-])ccc3N2)O[C@@H]1c1ccc([C@H]2OC3=C(Nc4ccc([N+](=O)[O-])cc4N3)C2=O)cc1`, the activity, negative = inhibition is -18.7% [at 11.4 µM] (inactive). As for `CNC(=O)Oc1ccc2c(c1)[C@@]1(C)CCN(C)[C@@H]1N2C`, the AC50 entry was “inactive”.

Consider `CCCNC(=S)Nc1ccc(Br)cc1`, for which the AC50 is 14.1 µM (active).

Consider `CCOC(=O)[C@H](CCc1ccccc1)N[C@@H](C)C(=O)N1CCC[C@H]1C(=O)O`, for which the AC50 result is “inactive”. With `C[C@H](NCCC(c1ccccc1)c1ccccc1)c1ccccc1`, the AC50 result was “inactive”. The same measure, in the same setting: the figure for `O=C(CCc1ccc(S(=O)(=O)NC2CCCCC2)cc1)N(Cc1ccccc1)Cc1ccccc1` is 1 µM (active); for `CCc1cc2cc(C)c(C)cc2nc1SCC(=O)NNC(=O)c1ccco1` it is “inactive”. For the molecule `CCC(=O)Nc1ccccc1C(=O)OCC(=O)c1ccccc1`, the AC50 is 0.631 µM (active). Regarding `O=C(Nc1ccc2c(c1)OCCO2)c1cc2sccc2n1Cc1ccc(F)cc1`, the AC50 is 3.55 µM (active).

`COc1ccc(C(=O)NCC(=O)OCc2cccc(Br)c2)cc1`: the AC50 entry was “inactive”. Take `COc1ccc(C)cc1NC(=O)CSc1nnc(-c2ccc(OC)c(OC)c2)n1N`: the AC50 result is “inactive”.

Take `CC(C)C(=O)NCCc1nc2ccccc2n1CCCOc1ccc(Cl)cc1`: the AC50 is 3.16 µM (active). Turning to `Cc1ccc(-c2nnn(CC(=O)N(c3ccccc3)C(C(=O)NCC3CCCO3)c3ccc(Cl)cc3)n2)cc1` (configuration not stated), the concentration at half-maximal activity (AC50) is 0.708 µM (active). As for `Cc1sc(NC(=O)c2ccco2)c(C(c2cccnc2)N2CCCC2)c1C` (configuration not stated), the AC50 was 2.51 µM (active). With `c1ccc(CCNCc2ccco2)nc1`, the activity, negative = inhibition is 0.412% [at 11.4 µM] (inactive). Regarding `O=c1n(-c2ccccc2)c(=O)n2n1CC[C@H]1/C(=N\OCc3ccccc3)[C@H]3O[C@@H]3[C@@H](O)[C@@H]12`, the activity, negative = inhibition was 25.1% [at 11.4 µM] (inactive). `Cc1ccc(C)c(CN2C(=O)C3CCCN3c3ccc(C#N)cc32)c1` (configuration not stated): the AC50 was 7.08 µM (active).

Regarding `CC(=O)NS(=O)(=O)c1ccc(NC(=S)NC(=O)C(C)(C)C)cc1`, the AC50 result is “inactive”.

Regarding `Cc1cnc(CNc2ncnc3ccc(-c4ccccc4Cl)cc23)cn1`, the activity, negative = inhibition was -25% [at 2.29 µM] (inactive). For the molecule `C[C@@H]1C[C@H]2[C@H]3C[C@@H](F)C4=CC(=O)C=C[C@]4(C)[C@@]3(Cl)[C@@H](O)C[C@@]2(C)[C@@H]1C(=O)COC(=O)C(C)(C)C`, the activity, negative = inhibition was 6.05% [at 25.6 µM] (inactive). For the molecule `O=C(O)c1cc2ccccc2c(Cc2cc3ccccc3c(C(=O)O)c2O)c1O` (tested in a mixture with another compound), the AC50 result was “inactive”. Regarding `O=C(NNC(=O)C1CCCCC1)c1cnccn1`, the AC50 entry was “inactive”.

As for `CC(C)NC[C@@H](O)COc1ccc(CCOCC2CC2)cc1`, the AC50 entry is “inactive and 631 nM (active)”. `COc1cc2c(cc1OC)C(CCN)=NCC2`: the activity, negative = inhibition was -3.31% [at 11.4 µM] (inactive). Take `CN1CCCC[C@@H]1CCN1CCCCC1`: the activity, negative = inhibition was -2.28% [at 11.4 µM] (inactive). With `COC(=O)[C@@H]1C[C@H]1[C@@H](NC(=O)c1cnccn1)c1ccccc1`, the AC50 result is “inactive”. On to `N#CCCn1c(=O)c(-c2ccc(F)cc2)nc2cnc(Oc3cccc(Cl)c3)nc21`, for which the AC50 result is “inactive”. For `CC(=O)OC[C@H]1O[C@@H](O/N=C(\C)CCC(=O)OC[C@@H]2O[C@H](C#Cc3ccccc3)C=C[C@@H]2Oc2ccc(C)cc2)[C@H](OC(C)=O)[C@@H](OC(C)=O)[C@H]1OC(C)=O`, the activity, negative = inhibition was -6.45% [at 11.4 µM] (inactive). Consider `Cc1ccc(S(=O)(=O)Nc2cc(=O)[nH]c3c2CCC3)cc1`, for which the activity, negative = inhibition is 8.32% [at 11.4 µM] (inactive). Take `CN1CCC(n2[nH]c(-c3ccccc3)c(Cc3ccccc3)c2=O)CC1`: the activity, negative = inhibition is 0.284% [at 11.4 µM] (inactive). Take `COc1ccc(/C=N/n2c(C)nnc2C)c(OC)c1`: the AC50 entry is “inactive”. Regarding `COc1cc2cc3c(N)c(C(=O)Nc4sc(C)c(C)c4C#N)sc3nc2cc1OC`, the AC50 entry is “inactive”.

Regarding `CC(C)CC(c1nnnn1C(C)C)N1CCN(c2ccccc2)CC1` (configuration not stated), the AC50 is 2 µM (active). Regarding `Cc1ccc(-c2nn(-c3ccccc3)cc2/C=N/NS(=O)(=O)c2ccccc2)cc1`, the concentration at half-maximal activity (AC50) was 7.94 µM (active). For the molecule `COc1ccc(-c2cc(C(=O)NCc3cccnc3)no2)cc1OC`, the AC50 entry is “inactive”.

Take `CCCc1nnc(SCC(=O)N2CCCC(C)C2)n1CC1CCCO1` (configuration not stated): the AC50 result was “inactive”.

Turning to `COc1cc(C(=O)Nc2cc(C(F)(F)F)ccc2Cl)cc(OC)c1OC`, the AC50 was 8.91 µM (active). Take `COc1nc(Oc2ccc(/C=N/O)cc2)nc(N(C)C)n1`: the AC50 entry was “inactive”. Same read-out and setting: the entry for `O=C(c1cnccn1)N1CCC[C@@]2(CCN(c3ccncc3)C2)C1` is “inactive”; for `O=C(N/N=C\c1ccc(-c2ccccc2[N+](=O)[O-])o1)C1COc2cc3ccccc3cc2O1` (configuration not stated) it is 1 µM (active). The same measure, in the same setting: the figure for `Cc1ccc(S(=O)(=O)Oc2ccc(C3C4=C(CCCC4=O)OC4=C3C(=O)CCC4)cc2)cc1` is 3.98 µM (active). Take `COc1cc2c(cc1OC)CN(C(=S)Nc1ccccc1)CC2`: the AC50 is 4.47 µM (active). `CN1CCN(c2ncncc2-c2cccnc2)CC1`: the activity, negative = inhibition is -10.3% [at 2.29 µM] (inactive).

For the molecule `CCNc1ncc2nc(C)c(=O)n(CCc3ccccc3)c2n1`, the AC50 result is “inactive”. In the case of `COCCCCC(=NOCCN)c1ccc(C(F)(F)F)cc1`, the AC50 was 3.98 µM (active).

For the molecule `COc1ccc(CC(=O)NCCN2CCCC2)cc1`, the AC50 result was “inactive”. Regarding `COC(=O)c1cc(Br)c(=O)n(CCc2ccc(O)cc2)c1`, the AC50 was 12.6 µM (active).

On to `Cc1cc(C(C)(C)C)cc(C)c1CC1=NCCN1`, for which the AC50 entry was “inactive”.

On to `Cc1ccccc1OCC(=O)Nc1ccc(N2CCN(C(=O)C(C)C)CC2)c(Cl)c1`, for which the AC50 is 3.98 µM (active).

Turning to `CC(=O)N1CCC2(CC1)CCN(c1ccccn1)CC2`, the AC50 entry was “inactive”. For the molecule `Cc1ccc(SCc2[nH]nc3c2C(C(C)C)C(C#N)=C(N)O3)cc1` (configuration not stated), the AC50 is 7.08 µM (active). Turning to `Cc1noc(C)c1C(=O)N1CCC2(CC1)CN(c1ncccn1)C2`, the AC50 result was “inactive”. The same measure, in the same setting: the figure for `CCCCn1cnc2c(cnn2-c2ccc(F)cc2)c1=O` is 11.2 µM (active).

On to `CC1(C)O[C@@H]2C[C@H]3[C@H]4C[C@H](F)C5=CC(=O)CC[C@]5(C)[C@@H]4[C@H](O)C[C@]3(C)[C@]2(C(=O)CO)O1`, for which the activity, negative = inhibition is 6.66% [at 25.6 µM] (inactive). As for `Cc1sc(NC(=O)C2C3CCC(O3)C2C(=O)O)c(C(=O)OC(C)C)c1-c1ccc(Cl)cc1` (configuration not stated), the AC50 was 14.1 µM (active). With `COc1ccccc1OCCn1cc(C(=O)c2ccco2)c2ccccc21`, the AC50 was 0.562 µM (active). Same read-out and setting: the figure for `CC(C)c1ccc(OCc2ccc(C(=O)N3CCN(c4ccccn4)CC3)cc2)cc1` is 3.16 µM (active). `CCN(CC)CC[n+]1ccc2c(C)c3[nH]c4ccc(O)cc4c3c(C)c2c1`: the activity, negative = inhibition is -0.365% [at 11.4 µM] (inactive). As to `CCN(CC)C[C@@H](O)c1ccc2ccc3ccccc3c2c1`, the activity, negative = inhibition was -3.91% [at 11.4 µM] (inactive).

With `O=[N+]([O-])/C=C/c1cn(Cc2ccccc2)c2ccccc12`, the AC50 was 11.2 µM (active). As to `N[C@H](C(=O)O)c1ccc(O)c(C(=O)O)c1`, the AC50 result was “inactive”.

In the case of `CC(C)(C)NC(=O)COC(=O)c1cncc(Br)c1`, the AC50 result is “inactive”.

For `Cn1cc(-c2nc3cncnc3n(Cc3ccc(F)cc3)c2=O)c2ccccc21`, the AC50 entry is “inactive”. With `CCOC(=O)Cc1c(C)nc2c(C#N)c[nH]n2c1=O`, the AC50 is 12.6 µM (active). In the case of `Clc1ccc(CSc2ncnc3c2ncn3[C@@H]2CCCCO2)cc1`, the activity, negative = inhibition was -17.8% [at 11.4 µM] (inactive). Take `COc1cc2c(CCNC(C)=O)c[nH]c2cc1O`: the AC50 result is “inactive”. In the case of `CC(=O)OC[C@@H]1O[C@H](C/C=N\O[C@@H](C)c2cn([C@H](CO)Cc3ccccc3)nn2)C=C[C@@H]1OC(C)=O`, the activity, negative = inhibition was 8% [at 11.4 µM] (inactive) and -8.02% [at 11.4 µM] (inactive). As to `Cc1cccc(C)c1NC(=O)C[N+](C)(C)C`, the AC50 entry was “inactive”. For the molecule `C=CCC(NCc1ccco1)c1ccc(OC)cc1` (configuration not stated), the AC50 result is “inactive”. On to `Nc1nc(Cl)cc(NCCO)n1`, for which the activity, negative = inhibition was 2.74% [at 11.4 µM] (inactive). With `Cn1c(=O)c(C(=O)CN2CCOCC2)c(N)n(Cc2ccccc2)c1=O`, the AC50 entry is “inactive”. As for `O=C(Cc1ccccc1)N/N=C\c1ccc(Br)o1`, the AC50 is 12.6 µM (active). The same measure, in the same setting: the figure for `CN1c2ccccc2C(C)(C)C12C=Nc1c(cc(N3CCOCC3)c3ccccc13)O2` (configuration not stated) is 1.58 µM (active).
